Experimental data taken from PubChem BioAssay (Tox21).
Values joined by “and” are separate entries in the source; they are usually repeats but may differ in a detail not shown here. Equal values may be shown once. Inconclusive results are not listed. Where a call stands in place of a potency, no number is given. Active and inactive are the calls of the source. Calls come from the whole dose curve; as a rule, active = well fitted inhibition curve with a large enough effect in the repeat runs; inconclusive = weak or mixed curves; inactive = no such curve, though single readings can be large or run the other way.

Target: Cytochrome P450 1A2 (Homo sapiens) (UniProt P05177)
Sequence (P05177 whole entry, looked up): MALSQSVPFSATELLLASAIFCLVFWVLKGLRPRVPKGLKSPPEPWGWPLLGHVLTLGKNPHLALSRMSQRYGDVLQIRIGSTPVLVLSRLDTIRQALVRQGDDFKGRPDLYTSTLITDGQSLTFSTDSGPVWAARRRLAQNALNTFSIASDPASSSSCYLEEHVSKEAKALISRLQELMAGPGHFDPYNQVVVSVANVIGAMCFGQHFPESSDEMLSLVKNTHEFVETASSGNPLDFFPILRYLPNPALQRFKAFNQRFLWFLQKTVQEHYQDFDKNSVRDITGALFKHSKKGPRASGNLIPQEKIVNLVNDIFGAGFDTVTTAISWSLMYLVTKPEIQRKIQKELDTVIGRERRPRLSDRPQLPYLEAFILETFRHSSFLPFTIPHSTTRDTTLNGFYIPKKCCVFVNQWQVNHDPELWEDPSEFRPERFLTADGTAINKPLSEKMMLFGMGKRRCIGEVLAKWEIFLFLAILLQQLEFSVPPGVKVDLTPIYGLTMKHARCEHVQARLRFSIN
Assay: Cytochrome P450 Family 1 Subfamily A Member 2 (CYP1A2) small molecule antagonists: luciferase reporter qHTS assay (AID 1671199); note: nearly all actives have a fitted effect of over 50% in size
Details: P450-Glo CYP1A2 enzyme, luciferin luminescence, 1 h; series mostly up to 53 µM
From the text: National Center for Advancing Translational Sciences [NCATS]
U.S. Environmental Protection Agency [EPA]
National Institutes of Environmental Health Sciences [NIEHS]
National Toxicology Program [NTP]
U.S. Food and Drug Administration [FDA]
Cytochrome P450 (CYP) enzymes are membrane-bound hemeproteins that play a key role in metabolism of drugs and xenobiotics. Evaluation of the effect of chemicals on CYP isozymes is useful to minimize the adverse drug reactions and toxicities in drug development process. Tox21 chemicals were tested for their effect on CYP enzyme activities by using P450-Glo (TM) screening systems (Promega Corporation, Madison, WI). These systems provide a luminescent method containing proluciferin substrates and are converted to luciferin products by CYP isozymes. The luciferin products formed are detected with a luciferin detection reagent, and the amount of light produced is proportional to CYP activity. P450-Glo (TM) CYP1A2 screening system (Catalog. No. V9770) was used to detect the compounds that interfere in CYP1A2 activity. The positive control compound used for CYP1A2 assay is furafylline (Sigma-Aldrich, St. Louis, MO).
Tox21 Assay Protocol Summary:
Two ul of enzyme-substrate mix was dispensed into medium binding white/solid 1536-well plates (Greiner Bio-One North America Inc., Monroe, NC) using a BioRaptr Flying Reagent Dispenser (FRD, Beckman Coulter, Brea, CA). Compounds dissolved in DMSO and positive control (furafyllline) were transferred to the assay plates at 23 nl using a Pintool station (Wako, San Diego, CA). The assay plates were incubated at room temperature for 10 min. Then 2 ul of NADPH regeneration solution was added to each well of the assay plates using an FRD and incubated at room temperature for 1 h. The reaction was stopped by adding 4 ul of detection reagent using an FRD and after 20 min incubation at room temperature the luminescence signal was measured using a ViewLux plate reader (Perkin Elmer, Shelton, CT). Data were expressed as relative luminescence units.
Potency is the fitted concentration of half-maximal effect.

SMILES	Potency
C=C1CC[C@H]2C[C@@H]1C2(C)C	inactive
NC(=O)Nc1ccccc1	inactive
CC(C)NCC(O)c1ccc(NS(C)(=O)=O)cc1 (stereo not given)	inactive
C1OCOCO1	inactive
O=c1[nH]c(=O)n([C@H]2C[C@H](O)[C@@H](CO)O2)cc1I	inactive
CCCCNC(=O)NCCCC	35.6 µM (active)
CN1CCN(c2cc3c(cc2F)c(=O)c(C(=O)O)cn3-c2ccc(F)cc2)CC1	inactive
C[C@@H]1CCN(C(=O)[C@H](CCCN=C(N)N)NS(=O)(=O)c2cccc3c2NC[C@H](C)C3)[C@@H](C(=O)O)C1	inactive
CC(=O)Nc1c(I)cc(I)c(C(=O)O)c1I	24.5 µM (active)
CN(C)CCCSc1ccccc1NC(=O)/C=C/c1ccccc1	inactive
NS(=O)(=O)c1ccccc1Cl	inactive
CC1=CC(C)C(C=O)CC1 (stereo not given)	inactive
CCC(=O)OC(C)c1ccccc1 (stereo not given)	inactive
Cc1ccc(=O)n(-c2ccccc2)c1	inactive
ClC(Cl)(Br)Br	inactive
CC1(C)CO[C@@H](CC(=O)O)CN1	inactive
COC(=O)c1c(Cl)c(Cl)c(C(=O)OC)c(Cl)c1Cl	317 nM (active) and 154 nM (active)
CC(=O)c1ccccc1O	inactive
COc1c(N2C[C@@H]3CCCN[C@@H]3C2)c(F)cc2c(=O)c(C(=O)O)cn(C3CC3)c12	inactive
COCCCOCCCOC	inactive

SMILES	Potency
CC(=O)OC/C=C(\C)CC/C=C(\C)CCC=C(C)C	inactive
Cc1sccc1Br	inactive
CN1CC(=O)NC1=N	inactive
Cn1c(N)c(N=O)c(=O)n(C)c1=O	inactive
CCCN(CCC)CCc1cccc2c1CC(=O)N2	inactive
Cc1ccc(C#N)cc1	inactive
CC(C)(O)C#CC(C)(C)O	inactive
CCCCCCOC(=O)CCCCC(=O)OCCCCCC	inactive
CO[Si](CCCOCC1CO1)(OC)OC (stereo not given)	inactive
N=c1nc(N2CCCCC2)cc(N)n1O	inactive
CCOC(=O)C(=O)OCC	inactive
CC(C)NCCCC1(C(N)=O)c2ccccc2-c2ccccc21	inactive
Cc1cc2c(cc1S(N)(=O)=O)S(=O)(=O)CCC2	inactive
CCN(CC)CCNC(=O)c1cc(S(C)(=O)=O)ccc1OC	inactive
N#Cc1ccc(C2CCCc3cncn32)cc1 (stereo not given)	inactive
CCSC(=O)N(CC(C)C)CC(C)C	inactive
Cn1cc(S(C)=O)c(=O)c2ccc(F)cc21 (stereo not given)	inactive
CCC(C)C1CCCCC1=O (stereo not given)	inactive
O=C(O)CNC(=O)c1ccc([N+](=O)[O-])cc1	inactive
CC(C)CCCC(C)N (stereo not given)	21.9 µM (active)
